# PubChem BioAssay
# Where “and” joins values, the source holds several entries; their conditions need not be identical. Equal values may be shown once. Calls of active or inactive are those of the source.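 The calls were made as follows, unless noted: active = compounds whose cell count with miR-34 switched on is under 0.7 times the count with it off; inactive = the rest.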
# Tests used:
# [1] = P. berghei load reduction in hepatocytes – cell-based, HepG2, luciferase luminescence, HepG2 viability, primary screen (AID 624349; in the data active = parasite load remaining mostly below about 12%, no sharp cut-off; inactive = mostly above about 10%;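 also: 100% = mean of DMSO negative control wells on the same plate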); conditions: P. berghei liver stage in HepG2, luciferase luminescence, concentration not given here; parasite load remaining: stronger effect = lower value; viability: measured here: HepG2 viability without parasites
# [2] = Wnt pathway potentiators raising nuclear beta-catenin – imaging, WNT3A-conditioned medium, mouse C2C12, NPC library, primary screen (AID 1117326; in the data active = nuclear beta-catenin stimulation mostly above about 4.2%, no sharp cut-off; inactive = mostly below about 10%); conditions: stronger effect = higher value
# [3] = stimulators of insulin release from INS-1E, primary screen, cell-based, 5 mM glucose, NPC library (AID 1117329;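 active = compound raises insulin release from rat beta cells at 5 mM glucose, no numeric limit stated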); conditions: rat INS-1E insulin secretion, at 10 µM, stronger effect = higher value
# [4] = growth inhibition of GSK3B-pretreated HCT116 cells – cell-based, CellTiter-Glo, 0.2 to 20 µM (AID 1117336;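 active = compounds lowering colon cancer cell viability after pretreatment blocking the GSK3B kinase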); conditions: HCT116 viability after GSK3B inhibitor, at 20 µM, stronger effect = higher value
# [5] = inhibition of endothelial tube formation, primary screen, imaging, VEGF stimulated, CD31 staining, tube area, NPC library (AID 1117340;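 active = compound that reduces growth-factor-driven endothelial tube area in a mixed cell culture, no cutoff stated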); conditions: VEGF-stimulated ADSC/ECFC co-culture, at 10 µM, stronger effect = higher value
# [6] = GLP1 release stimulators, primary, NCI-H716, NPC library (AID 1117341;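 active = compound raises GLP1 secretion from the human gut endocrine cells, with no numeric limit stated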); conditions: NCI-H716 cells, at 10 µM, stronger effect = higher value
# [7] = HCT116 colon cancer cell growth inhibition, primary screen, CellTiter-Glo luminescence, NPC library (AID 1117342;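 active = compounds that lower survival of HCT116 colon cancer cells in the luminescence readout, no numeric limit stated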); conditions: at 20 µM (top of the series)
# [8] = reduced SW480 viability measured with CellTiter-Glo, NPC library, primary (AID 1117343;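 active = compounds that lower viability of the colon cancer cells in the luminescence readout, with no numeric limit stated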); conditions: CellTiter-Glo luminescence; at 20 µM (top of the series) unless noted
# [9] = NPC library primary testing for decreased DLD-1 cell viability via CellTiter-Glo (AID 1117346;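 active = compounds that lower survival of DLD-1 colon cancer cells in the luminescence readout, no cutoff given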); conditions: DLD-1 viability, CellTiter-Glo luminescence; at 20 µM (top of the series)
# [10] = EMT-state selective cytotoxicity in co-culture – imaging, PC-3E GFP, TEM4-18 mCherry, primary screen (AID 1345086;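 active = compounds killing one labelled cell type while sparing the other, by normalised counts and ratio limits, not self-fluorescent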;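 as to all read-outs here: cells exposed to compound for 72 h before imaging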;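 as to red/green cell ratio (normalised): normalised mesenchymal count divided by normalised epithelial count so high means epithelial killing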); conditions: PC-3E GFP / TEM4-18 mCherry co-culture, imaging cell counts, at 1 µM; for red/green cell ratio (normalised): actives lie on both sides, counts scaled to control wells, 1 = unselective
# [11] = viability loss with induced miR-34 in A549 – imaging, A549 dox-inducible miR-34, nuclei and caspase counts, primary screen (AID 1347080); conditions: A549 miR-34 inducible, Hoechst nuclei count, 48 h
# [12] = MELAS cybrid and Rieske KO viability enhancers – cell-based, MELAS cybrids, Rieske KO mouse fibroblasts, CellTiter-Glo, primary screen (AID 1508586;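 active = mean z-score across replicates of 1.96 or higher in either the MELAS or the Rieske mutant cell line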;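 also: z relative to plate mean and SD of compound and empty wells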); conditions: low glucose
# [13] = target: NAD(+) hydrolase SARM1 (Homo sapiens) (UniProt Q6SZW1); test: blocking NAD cleavage by SARM1 SAM-TIR – cell lysate, NAD-Glo luminescence (AID 1508614;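 active = compound whose remaining NAD level is above about 45 nM, limit read from the data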;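 also: higher remaining NAD means stronger inhibition of SARM1 NADase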); conditions: SAM-TIR HEK293T lysate NADase, at 1 µM, stronger effect = higher value
# [14] = compounds altering viability of human ES cells (AID 493140; call rule not given here;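 also: cells exposed to compounds for four days before counting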); conditions: human embryonic stem cell survival screen; stronger effect = higher value
# [15] = growth inhibition, single agent or in combination, cell-based, chromothripsis tumors, cisplatin or BGB combos (AID 1671449; in the data active = inhibition above about 80%;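 also: cells exposed for 96 hours; 0% = vehicle DMSO and 100% = killing by high DMSO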); conditions: LFS_MB_P medulloblastoma cells
# [16] = growth inhibition, single agent and combos, cell-based, chromothripsis tumors, cisplatin or BGB combos (AID 1671450; in the data active = inhibition above about 80%;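 also: cells exposed to compound for four days; 0% = vehicle DMSO and 100% = cell killing by high DMSO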); conditions: HDN33 neuroblastoma cells, stronger effect = higher value
# [17] = measured here: epithelial PC-3E GFP cell survival
# [18] = measured here: mesenchymal TEM4-18 mCherry cell survival
# [19] = stronger effect = lower value, cell number ratio, induced over uninduced
# [20] = measured here: relative caspase fold change +Dox/-Dox
# [21] = measured here: total cells with miR-34 induction, stronger effect = lower value
# [22] = measured here: total cells without miR-34 induction
# [23] = MELAS cybrid survival, CellTiter-Glo 48 h, stronger effect = higher value
# [24] = Rieske KO mouse fibroblast survival, CellTiter-Glo 72 h
# NAD(+) hydrolase SARM1 (Homo sapiens), sequence (Q6SZW1 whole entry, looked up): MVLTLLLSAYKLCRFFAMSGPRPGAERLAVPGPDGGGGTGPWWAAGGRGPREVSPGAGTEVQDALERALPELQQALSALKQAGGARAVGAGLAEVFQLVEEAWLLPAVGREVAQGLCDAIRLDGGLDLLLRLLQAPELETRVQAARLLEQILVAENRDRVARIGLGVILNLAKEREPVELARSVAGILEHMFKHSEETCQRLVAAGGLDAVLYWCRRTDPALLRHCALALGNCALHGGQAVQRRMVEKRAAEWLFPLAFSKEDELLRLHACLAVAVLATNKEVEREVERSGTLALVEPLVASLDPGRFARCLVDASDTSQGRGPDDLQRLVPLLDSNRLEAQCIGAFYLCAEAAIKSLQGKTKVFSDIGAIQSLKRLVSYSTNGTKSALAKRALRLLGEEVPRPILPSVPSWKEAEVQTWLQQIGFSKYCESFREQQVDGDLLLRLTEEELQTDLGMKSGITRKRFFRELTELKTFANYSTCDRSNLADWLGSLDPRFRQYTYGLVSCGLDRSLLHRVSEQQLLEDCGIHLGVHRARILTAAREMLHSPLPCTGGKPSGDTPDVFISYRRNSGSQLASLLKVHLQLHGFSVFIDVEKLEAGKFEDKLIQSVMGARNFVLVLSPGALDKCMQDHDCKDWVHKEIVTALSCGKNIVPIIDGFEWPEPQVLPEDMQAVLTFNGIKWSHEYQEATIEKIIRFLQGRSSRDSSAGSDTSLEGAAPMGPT
structure (smiles),measurement,setting,value
O=C(Oc1ccccc1C(=O)O)c1ccccc1O,parasite load remaining,[1],63.4% (inactive)
same,viability,[1],139%
same,nuclear beta-catenin stimulation,[2]; at 10 µM,0.1% (inactive)
same,nuclear beta-catenin stimulation,"[2]; stimulation, at 2 µM",0.1%
same,insulin secretion stimulation,[3],-0.5% (inactive)
same,viability decrease,[4],13.4% (inactive)
same,tube area decrease,[5],3.9% (inactive)
same,GLP1 secretion stimulation,[6],-0.4% (inactive)
same,inhibition of viability,[7],0.8% (inactive)
same,viability decrease (inhibition),[8],16.6% (inactive)
same,viability decrease (inhibition),[9],24.3% (inactive)
same,red/green cell ratio (normalised),[10],1.15 (inactive)
same,normalised cell number,[10]; [17],1.17
same,normalised cell number,[10]; [18],1.35
same,fold change,[11]; [19],0.931 (inactive) and 0.896 (inactive)
same,fold change,[11]; [20],1.03 and 3.07
same,cell count,[11]; [21],8500 and 11000
same,cell count,[11]; [22],9120 and 12300
same,z-score,[12]; [23],-0.0904 (inactive)
same,z-score,[12]; [24],-0.293
same,remaining NAD,[13],10 nM (inactive)
COc1ccc(O)cc1,nuclear beta-catenin stimulation,[2]; at 10 µM,1.7% (inactive)
same,nuclear beta-catenin stimulation,"[2]; stimulation, at 2 µM",0.5%
same,insulin secretion stimulation,[3],-1.8% (inactive)
same,viability decrease,[4],12.9% (inactive)
same,tube area decrease,[5],18.7% (inactive)
same,GLP1 secretion stimulation,[6],-0.4% (inactive)
same,inhibition of viability,[7],-4.9% (inactive)
same,viability decrease (inhibition),[8],88.2% (active)
same,viability decrease (inhibition),[9],27.4% (inactive)
same,red/green cell ratio (normalised),[10],1.14 (inactive)
same,normalised cell number,[10]; [17],1.04
same,normalised cell number,[10]; [18],1.18
same,fold change,[11]; [19],0.919 (inactive) and 0.917 (inactive)
same,fold change,[11]; [20],0.877 and 0.265
same,cell count,[11]; [21],7700 and 8110
same,cell count,[11]; [22],8370 and 8840
same,z-score,[12]; [23],-0.189 (inactive)
same,z-score,[12]; [24],-0.254
same,remaining NAD,[13],10 nM (inactive)
Cc1ncc(CO)c(CO)c1O,survival,[14],7.67 (inactive)
same,parasite load remaining,[1],121% (inactive) and 68.6% (inactive) and 52.2% (inactive)
same,viability,[1],108% and 75.6% and 94.6%
same,nuclear beta-catenin stimulation,[2]; at 10 µM,0.1% (inactive)
same,nuclear beta-catenin stimulation,"[2]; stimulation, at 2 µM",0.9%
same,insulin secretion stimulation,[3],-1.8% (inactive)
same,viability decrease,[4],4.5% (inactive)
same,tube area decrease,[5],-14.1% (inactive)
same,GLP1 secretion stimulation,[6],3.1% (inactive)
same,inhibition of viability,[7],-18.3% (inactive)
same,viability decrease (inhibition),[8],23.7% (inactive)
same,viability decrease (inhibition),[9],3.95% (inactive)
same,red/green cell ratio (normalised),[10],0.91 (inactive)
same,normalised cell number,[10]; [17],1.07
same,normalised cell number,[10]; [18],0.97
same,fold change,[11]; [19],0.859 (inactive) and 0.971 (inactive) and 0.904 (inactive)
same,fold change,[11]; [20],1.28 and 0.606 and 6.28
same,cell count,[11]; [21],9040 and 7900 and 12400
same,cell count,[11]; [22],10500 and 8140 and 13700
same,z-score,[12]; [23],-0.22 (inactive) and 0.248 (inactive)
same,z-score,[12]; [24],-0.0864 and 0.109
same,remaining NAD,[13],10 nM (inactive)
CN1C(CCl)Nc2cc(Cl)c(S(N)(=O)=O)cc2S1(=O)=O (stereo not given),nuclear beta-catenin stimulation,[2]; at 10 µM,-0.9% (inactive)
same,nuclear beta-catenin stimulation,"[2]; stimulation, at 2 µM",1.3%
same,insulin secretion stimulation,[3],2.3% (inactive)
same,viability decrease,[4],0.4% (inactive)
same,tube area decrease,[5],3.9% (inactive)
same,GLP1 secretion stimulation,[6],-2.1% (inactive)
same,inhibition of viability,[7],-10.4% (inactive)
same,viability decrease (inhibition),[8],-2.9% (inactive)
same,viability decrease (inhibition),[9],-20.7% (inactive)
same,red/green cell ratio (normalised),[10],0.93 (inactive)
same,normalised cell number,[10]; [17],1.23
same,normalised cell number,[10]; [18],1.15
same,fold change,[11]; [19],0.914 (inactive) and 0.898 (inactive)
same,fold change,[11]; [20],1.08 and 0.519
same,cell count,[11]; [21],8680 and 8370
same,cell count,[11]; [22],9500 and 9310
same,z-score,[12]; [23],-0.258 (inactive)
same,z-score,[12]; [24],-0.124
same,remaining NAD,[13],10 nM (inactive)
O=C(N/N=C/c1ccc([N+](=O)[O-])o1)c1ccc(O)cc1,survival,[14],8.5 (inactive)
same,parasite load remaining,[1],-8.11% (inactive) and 25.6% (inactive)
same,viability,[1],21.5% and 60.5%
same,nuclear beta-catenin stimulation,[2]; at 10 µM,18.2% (inactive)
same,nuclear beta-catenin stimulation,"[2]; stimulation, at 2 µM",2%
same,insulin secretion stimulation,[3],-3% (inactive)
same,viability decrease,[4],99.5% (active)
same,tube area decrease,[5],26.5% (inactive)
same,GLP1 secretion stimulation,[6],5.1% (inactive)
same,inhibition of viability,[7],102% (active)
same,viability decrease (inhibition),[8],67.8% (active)
same,viability decrease (inhibition),[9],81.1% (active)
same,red/green cell ratio (normalised),[10],0.78 (inactive)
same,normalised cell number,[10]; [17],1.11
same,normalised cell number,[10]; [18],0.87
same,fold change,[11]; [19],0.844 (inactive)
same,fold change,[11]; [20],1.92
same,cell count,[11]; [21],3090
same,cell count,[11]; [22],3660
same,z-score,[12]; [23],-3.44 (inactive)
same,z-score,[12]; [24],-1.34
same,remaining NAD,[13],10 nM (inactive)
Cc1cc2c(cc1S(N)(=O)=O)S(=O)(=O)CCC2,survival,[14],26.1 (inactive)
same,parasite load remaining,[1],38.3% (inactive) and 103% (inactive)
same,viability,[1],50.2% and 93.9%
same,nuclear beta-catenin stimulation,[2]; at 10 µM,-0.4% (inactive)
same,nuclear beta-catenin stimulation,"[2]; stimulation, at 2 µM",1%
same,insulin secretion stimulation,[3],1.4% (inactive)
same,viability decrease,[4],-10.3% (inactive)
same,tube area decrease,[5],3.5% (inactive)
same,GLP1 secretion stimulation,[6],-0.7% (inactive)
same,inhibition of viability,[7],-0.03% (inactive)
same,viability decrease (inhibition),[8],3.2% (inactive)
same,viability decrease (inhibition),[9],-1.8% (inactive)
same,red/green cell ratio (normalised),[10],0.91 (inactive)
same,normalised cell number,[10]; [17],0.86
same,normalised cell number,[10]; [18],0.78
same,fold change,[11]; [19],0.932 (inactive)
same,fold change,[11]; [20],1.01
same,cell count,[11]; [21],8570
same,cell count,[11]; [22],9200
same,z-score,[12]; [23],-0.881 (inactive)
same,z-score,[12]; [24],0.124
same,remaining NAD,[13],10 nM (inactive)
O=c1cc[nH]c(=O)[nH]1,nuclear beta-catenin stimulation,[2]; at 10 µM,2.3% (inactive)
same,nuclear beta-catenin stimulation,"[2]; stimulation, at 2 µM",0.3%
same,insulin secretion stimulation,[3],0% (inactive)
same,viability decrease,[4],0.75% (inactive)
same,tube area decrease,[5],-14.5% (inactive)
same,GLP1 secretion stimulation,[6],-2.6% (inactive)
same,inhibition of viability,[7],1% (inactive)
same,viability decrease (inhibition),[8],8% (inactive)
same,viability decrease (inhibition),[9],3.55% (inactive)
same,red/green cell ratio (normalised),[10],1.11 (inactive)
same,normalised cell number,[10]; [17],1.05
same,normalised cell number,[10]; [18],1.16
same,fold change,[11]; [19],0.956 (inactive) and 0.943 (inactive)
same,fold change,[11]; [20],0.736 and 0.726
same,cell count,[11]; [21],8740 and 8670
same,cell count,[11]; [22],9140 and 9190
same,z-score,[12]; [23],-0.276 (inactive)
same,z-score,[12]; [24],-0.187
same,remaining NAD,[13],10 nM (inactive)
same,inhibition,"[15]; at 0.5 µM, stronger effect = higher value",-22.6% (inactive)
same,inhibition,"[15]; measured here: combination with BGB IC20, at 0.005 µM",-16.6%
same,inhibition,"[15]; measured here: combination with BGB IC40, at 0.005 µM",-38.5%
same,inhibition,"[15]; measured here: combination with BGB IC40, at 0.05 µM",-9.29%
same,inhibition,"[15]; measured here: combination with cisplatin, at 0.5 µM, stronger effect = higher value",-28.9%
same,inhibition,"[15]; measured here: combination with cisplatin, at 5 µM, stronger effect = higher value",-19.9%
same,inhibition,"[16]; BGB combo, at 5 µM",-47.9%
same,inhibition,[16]; at 0.5 µM,-41.6% (inactive)
same,inhibition,"[16]; cisplatin combo, at 5 µM",-56.4%
same,inhibition,"[16]; measured here: with BGB IC20 combination, at 0.5 µM",-36.5%
same,inhibition,"[16]; measured here: with cisplatin IC20 combination, at 0.5 µM",-23.5%
